Most compounds without a hit are left out; they make up all but 1.6% or so of the library.
KCNQ2 inh: KCNQ2 (rat) channel inhibition. O88943. CHO-K1 KCNQ2, FluxOR thallium flux, 20 min; stronger effect = lower value. B-score at 10 µM. 310,000 compounds, 1.1% hits. AID 2156;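 active = fluorescence ratio B-score at most minus 3 library SDs, with starting brightness B-score within 2 library SDs, cut at about -5.5 in these data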
KCNQ2 pot: KCNQ2 (rat) channel potentiation. AID 2239. B-score at 10 µM. CHO-K1 KCNQ2, FluxOR thallium flux fluorescence; stronger effect = higher value. O88943. 310,000 compounds, 0.54% hits;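 active = fluorescence ratio B-score at least 3 SD of library B-scores, with initial fluorescence B-score within 3 of them, cut at about 5.3 in these data; same plate scores as AID 2156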;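 also: B-score of peak minus minimum over baseline fluorescence ratio after K+ and Tl+ stimulus; positive B-score means potentiation of KCNQ2 with more thallium influx and brighter signal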
Kir21 conf inh: confirmation of mouse Kir2.1 potassium channel inhibitors; shares compounds with KCNQ2 pot; Kir2.1-expressing cells, FluxOR thallium flux fluorescence; stronger effect = lower value; Tl flux remaining, % of negative control (stronger effect = lower value), % at 10 µM; 2,300 compounds, 41% hits; AID 2032;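 active = Primary-screen hit whose thallium flux fell at least 3 control SD below untreated wells in both duplicates, with normal baseline fluorescence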
Target sequence (P35561 whole entry, looked up): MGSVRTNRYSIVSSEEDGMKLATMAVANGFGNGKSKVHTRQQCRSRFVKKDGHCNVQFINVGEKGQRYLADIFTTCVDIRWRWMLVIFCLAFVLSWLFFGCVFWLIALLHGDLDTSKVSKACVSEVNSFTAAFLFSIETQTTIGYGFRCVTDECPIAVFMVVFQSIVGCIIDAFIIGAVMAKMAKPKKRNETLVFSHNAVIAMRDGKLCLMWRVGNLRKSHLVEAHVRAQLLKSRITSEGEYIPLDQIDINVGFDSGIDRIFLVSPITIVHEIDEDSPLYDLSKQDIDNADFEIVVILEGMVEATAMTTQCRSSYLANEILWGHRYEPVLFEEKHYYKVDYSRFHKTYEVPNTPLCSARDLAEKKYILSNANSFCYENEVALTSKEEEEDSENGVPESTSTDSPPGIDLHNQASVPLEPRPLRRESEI
HEK293 ctr: parental HEK293 activity in Kir2.1 inhibitor counter-screen. 2,300 compounds, 19% hits. AID 2105. parental HEK293 cells, FluxOR thallium flux fluorescence; 0% = unstimulated blank wells. shares compounds with KCNQ2 pot. FluxOR signal as % of negative control (100 = no effect), % at 10 µM;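 active = dye signal at least 3 control SD above or below untreated wells in both duplicates, raw fluorescence within 3, either direction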;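 also: percent is based on the flux ratio of peak minus minimum fluorescence over baseline F0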
CHO-K1 ctr: alters thallium flux in parental CHO-K1 cells, KCNQ2 counter-screen; shares compounds with KCNQ2 pot; FluxOR thallium flux fluorescence; zero = vehicle mean+3SD, 100% = vehicle-minus-blank window; activity increase over 3SD of controls, % at 10 µM; 1,200 compounds, 43% hits; AID 2282;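 active = signal rise of at least 3 SD above the untreated control mean, in both duplicate wells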;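 also: counter screen of KCNQ2 potentiator hits so any rise reflects channel-independent effects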
KCNQ1 pot spec: human KCNQ1 counter-target activity of KCNQ2 potentiators. shares compounds with KCNQ2 pot. CHO KCNQ1 stable, FluxOR thallium flux fluorescence; beyond 3SD, as % of vehicle-control signal. activation over 3SD threshold, % at 10 µM. 1,200 compounds, 28% hits. AID 2283;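 active = fluorescence ratio rise of at least 3 SD of vehicle wells above their mean, in both replicate wells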
KCNQ2 pot confirm: rat KCNQ2 channel potentiator confirmation; shares compounds with KCNQ2 pot; CHO-KCNQ2 cells, FluxOR thallium flux fluorescence; potentiation, less the hit threshold, % at 10 µM; 1,200 compounds, 68% hits;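 active = fluorescence ratio rising 3 SD or more over the vehicle control mean in both replicates, plus primary screen hit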;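 also: peak minus minimum thallium fluorescence divided by baseline after K/Tl stimulus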
Kir21 spec: selectivity of KCNQ2 potentiators: effect on mouse Kir2.1; HEK293 Kir2.1, FluxOR thallium flux fluorescence; 1,200 compounds, 2% hits; shares compounds with KCNQ2 pot; AID 2345; activity over 3SD threshold, % at 10 µM;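 active = fluorescence ratio rise of at least 3 SD above the vehicle-control mean, seen in both replicates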
KCNQ2 W236L pot: KCNQ2 potentiators acting on retigabine-insensitive rat KCNQ2 W236L mutant | 940 compounds, 10% hits | CHO KCNQ2-W236L, automated patch clamp current | shares compounds with KCNQ2 pot | AID 2558 | current increase over 3SD of negative controls (%), stronger effect = higher value, % at 25 µM;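 active = current increase at least 3 SD of the untreated controls above them in both duplicate recordings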
Large screens that a line does not name were inactive (follow-up assays come after a bar, where shown).

O=C(NCc1ccco1)c1ccccc1-c1ccccc1	none
C=C(C)c1ccc(C(C)(C)NC(=O)NCc2ccco2)cc1	none
CCN(CC(=O)NC(=O)NC1CCCCC1)Cc1ccccc1	none (no result: KCNQ2 pot)
O=C(CN1CCCCC1)NNc1nc(-c2ccccc2)c2cc(Cl)ccc2n1	KCNQ2 pot 11 | Kir21 conf inh inactive | HEK293 ctr inactive | CHO-K1 ctr inactive | KCNQ1 pot spec inactive | KCNQ2 pot confirm 15 | Kir21 spec inactive | KCNQ2 W236L pot inactive
CC(C)(C)Cc1nc2ccccc2n1CCc1ccccc1	none (no result: KCNQ2 pot) | Kir21 conf inh 53% | HEK293 ctr inactive
CCCC(=O)N1CCC(Cc2ccccc2)CC1	none (no result: KCNQ2 pot)
COC(=O)NNS(=O)(=O)c1ccc(C)cc1	none
CC(=O)n1cc(N(C(=O)CCl)c2ccc([N+](=O)[O-])cc2)c2ccccc21	none (no result: KCNQ2 pot)
N#Cc1c(-c2ccncc2)cc(-c2ccc(F)cc2)nc1N	none (no result: KCNQ2 pot)
O=C(N/N=C1/C(=O)c2cccc3cccc1c23)c1ccc(Cl)cc1	KCNQ2 pot 10 | Kir21 conf inh inactive | HEK293 ctr 213% | CHO-K1 ctr 46 | KCNQ1 pot spec 37 | KCNQ2 pot confirm 14 | Kir21 spec inactive | KCNQ2 W236L pot inactive
Cc1cccc(NS(=O)(=O)c2cc(C(=O)N3CCN(C)CC3)ccc2C)c1	none (no result: KCNQ2 pot)
O=C(Cc1ccc(Cl)c(Cl)c1)Nc1ccccc1N1CCCC1	KCNQ2 pot 7.2 | Kir21 conf inh inactive | HEK293 ctr inactive | CHO-K1 ctr 103.3 | KCNQ1 pot spec inactive | KCNQ2 pot confirm 56.4 | Kir21 spec inactive | KCNQ2 W236L pot inactive
O=C(COC(=O)c1ccccc1NCCO)NCCc1ccccc1	none
O=C(COC(=O)CCSc1ccc(Cl)cc1)NCc1ccccc1Cl	none
COCCN(C(=O)Cc1cccs1)C(C(=O)NCc1ccc(OC)cc1)c1ccc(C)cc1 (configuration not stated)	none
CCOc1ccc(Nc2nc(N)nc(CCl)n2)cc1	none
O=S1(=O)CCC(N=Cc2cc(Br)ccc2O)C1 (configuration not stated)	KCNQ2 pot 6.4 | Kir21 conf inh inactive | HEK293 ctr inactive | CHO-K1 ctr 21 | KCNQ1 pot spec inactive | KCNQ2 pot confirm 22 | Kir21 spec inactive | KCNQ2 W236L pot inactive
CCOC(=O)C1(Cc2ccccc2C(F)(F)F)CCN(C(=O)c2cc(C(C)=O)n[nH]2)CC1	none (no result: KCNQ2 pot)
CC(C)(C)Cc1nnc(NS(=O)(=O)c2ccccc2)s1	none
CC(=O)c1cccc(CN(C)CC2CCCN(CCc3ccccc3C)C2)c1 (configuration not stated)	none | Kir21 conf inh 51% | HEK293 ctr inactive
Cc1ccc(/C(O)=C2\C(=O)C(=O)N(Cc3cccnc3)C2c2ccccc2[N+](=O)[O-])cc1 (configuration not stated)	none (no result: KCNQ2 pot)
CCc1c(O)nc(SCC(=O)c2ccccc2)n(-c2ccccc2)c1=O	none (no result: KCNQ2 pot)
CCCN(c1nc(C)cc(OC)n1)S(=O)(=O)c1ccccc1	none (no result: KCNQ2 pot) | Kir21 conf inh 50% | HEK293 ctr inactive
CCOc1ccc(CCNC(=O)C2CCN(c3nnc(-n4cccc4)s3)CC2)cc1OCC	none (no result: KCNQ2 pot)
Cc1scc(-c2n[nH]c(=S)n2C(C)c2ccccc2)c1C (configuration not stated)	none (no result: KCNQ2 pot)
CC1CC(=O)NN=C1c1ccc(NCCO)c([N+](=O)[O-])c1 (configuration not stated)	none
CC(C)C/C=C1\CCc2c([nH]c3ccccc23)C1=O	none
CC(NC(=O)COc1ccccc1)C(c1cccs1)N1CCCC1 (configuration not stated)	none (no result: KCNQ2 pot)
O=c1[nH]c2ccccc2nc1-c1c[nH]c2ccccc12	none
Cc1nonc1C(=O)N1CCCC(N2CCN(c3ccc(F)cc3)CC2)C1 (configuration not stated)	none
CCOc1cc(CNCCO)cc(Br)c1OCc1ccc(Cl)cc1Cl	KCNQ2 inh -13 | Kir21 conf inh 21% | HEK293 ctr inactive
Oc1c(Cl)cc(Cl)cc1/C=N/c1nc(-c2ccc(Cl)cc2)cs1	none
O=C(c1ccc(Br)cc1)N1CCC(C(=O)N2CCN(c3ccccc3)CC2)CC1	none
CCOc1ccc(N(CC(=O)NC2CCC(C)CC2)S(=O)(=O)c2c(C)noc2C)cc1 (configuration not stated)	none
CC(=O)C(Cc1ccccc1)NC(=O)CN1CCc2ccccc2C1 (configuration not stated)	none (no result: KCNQ2 pot)
CCc1ccc(NC2=NCC(c3ccccc3)S2)cc1 (configuration not stated)	none
Cc1ccccc1NC(=O)c1ccc(Cn2cc([N+](=O)[O-])cn2)o1	none
ON/C=N/C(=S)Nc1ncc(C(F)(F)F)cc1Cl	KCNQ2 pot 11 | Kir21 conf inh inactive | HEK293 ctr 140% | CHO-K1 ctr inactive | KCNQ1 pot spec inactive | KCNQ2 pot confirm 41 | Kir21 spec inactive | KCNQ2 W236L pot inactive
Fc1cccc2sc(Nc3nnc(-c4ccco4)o3)nc12	KCNQ2 pot 15.8 | Kir21 conf inh inactive | HEK293 ctr 310.0% | CHO-K1 ctr 130.0 | KCNQ1 pot spec inactive | KCNQ2 pot confirm 44.6 | Kir21 spec inactive | KCNQ2 W236L pot inactive
CCOC(=O)c1nnn(CC(=O)N2N=C(c3ccccc3)CC2c2ccccc2)c1C(=O)OCC (configuration not stated)	none
Cc1ccc(NCc2nnc(SCC(=O)Nc3cccc(O)c3)n2CC2CCCO2)c(C)c1 (configuration not stated)	none (no result: KCNQ2 pot)
O=C(CSc1c2c(nc3cc(Cl)ccc13)CCCC2)NCc1ccco1	none (no result: KCNQ2 pot) | Kir21 conf inh 57% | HEK293 ctr inactive
COc1cccc2sc(Nc3nnc(-c4ccc(F)cc4)o3)nc12	KCNQ2 pot 19.7 | Kir21 conf inh inactive | HEK293 ctr 467.5% | CHO-K1 ctr inactive | KCNQ1 pot spec inactive | KCNQ2 pot confirm 59.5 | Kir21 spec inactive | KCNQ2 W236L pot inactive
COc1ccc(-c2cc(C(=O)NCC3CCCO3)c3ccccc3n2)cc1 (configuration not stated)	none
CN(C)S(=O)(=O)c1cccc(C(=O)Nc2ccccc2N2CCCCC2)c1	none (no result: KCNQ2 pot)
COc1ccc(NC(=O)c2nn(C34CC5CC(CC(C5)C3)C4)cc2[N+](=O)[O-])cc1	none
CC1=C(C(=O)NC(C)c2ccccc2)C2(CCC(C)CC2)OC1=O (configuration not stated)	none (no result: KCNQ2 pot)
N#Cc1c(OCC(=O)c2ccccc2)nc2c(c1-c1ccco1)CCc1ccccc1-2	KCNQ2 pot 20 | Kir21 conf inh inactive | HEK293 ctr 145% | CHO-K1 ctr 2.2 | KCNQ1 pot spec inactive | KCNQ2 pot confirm 42 | Kir21 spec inactive | KCNQ2 W236L pot inactive
COc1ccccc1OCc1ccc(C(=O)NC2CCCCC2)o1	none (no result: KCNQ2 pot)
O=C(Nc1cccc(OC(F)(F)F)c1)c1ccc(Br)o1	KCNQ2 pot 10.9 | Kir21 conf inh inactive | HEK293 ctr inactive | CHO-K1 ctr 11.5 | KCNQ1 pot spec inactive | KCNQ2 pot confirm inactive | Kir21 spec inactive | KCNQ2 W236L pot 22.4%
Clc1ccccc1N1CCN(Cc2c[nH]c3ccccc23)CC1	none (no result: KCNQ2 pot)
O=C(Cc1ccccc1)N/N=C/c1cc(Br)cc(Cl)c1O	KCNQ2 pot 6.1 | Kir21 conf inh inactive | HEK293 ctr inactive | CHO-K1 ctr 4.8 | KCNQ1 pot spec inactive | KCNQ2 pot confirm 20 | Kir21 spec inactive | KCNQ2 W236L pot 25%
